Laboratory results from PubChem BioAssay (Tox21).
Values joined by “and” are separate entries in the source; they are usually repeats but may differ in a detail not shown here. Identical values can stand only once. Records with an inconclusive call do not appear. Where a call stands in place of a potency, no number is given. Unmarked numbers belong to inactive results. Active and inactive are the calls of the source. The call rests on the fitted dose curve; in most records, active means well fitted cell-killing curve with a large enough effect in the repeat runs; inconclusive means weak or mixed curves, or effect the other way; inactive means flat fitted curve, though single readings scatter.

Assay: qHTS RealTime-Glo MT Cell Viability Assay in HEK293 cells - 32 hour (AID 1224868); further: nearly all actives have a fitted effect of over 50% in size; on activity change, negative = cytotoxic: top concentration of the series differs between compounds
Conditions: RealTime-Glo luminescence; series mostly up to 76.8 µM
From the text: National Center for Advancing Translational Sciences [NCATS]
NIH Chemical Genomics Center [NCGC]
U.S. Environmental Protection Agency [EPA]
National Institutes of Environmental Health Sciences [NIEHS]
National Toxicology Program [NTP]
U.S. Food and Drug Administration [FDA]
Measure of cell viability is critical in the cell-base assay. Analysis of cell viability is necessary for the characterization of cell responses to cytotoxic drugs and environmental stress. A RealTime-Glo MT Cell Viability Assay to monitor cell viability in real time of continues cell culture during 40 hours of compound treatment was used to screen Tox21 10K library compounds in Hek293 cells. The RealTime-Glo MT Cell Viability Assay is a nonlytic, homogeneous, bioluminescent method to measure cell viability in real time using a simple, plate-based method. The assay involves adding NanoLuc luciferase and a cell-permeant prosubstrate to cells in culture. Viable cells reduce the proprietary prosubstrate to generate a substrate for NanoLuc luciferase. This substrate diffuses from cells into the surrounding culture medium, where it is rapidly used by the NanoLuc Enzyme to produce a luminescent signal. The signal correlates with the number of viable cells, making the assay well suited for cytotoxicity studies.
Tox21 Assay Protocol Summary:
The mixture of Hek293 cell suspension and reagents were dispensed at 600cells/6 ul/well in 1536-well tissue culture treated black solid bottom plates using a Multidrop dispenser. After the assay plates were incubated at a 37 C/5% CO2 incubator for 5 hours, 23 nL of compounds dissolved in DMSO, positive and negative controls was transferred to the assay plate by a pintool work station. The plates were incubated at 37 C for 40 hours. The luminescence intensity were measured at 0h, 8h, 16h, 24h, 32h and 40h time points using ViewLux plate reader during compound treatment.
Potency means the concentration at half of the fitted maximal effect.

Q: Which Potency does the source give for `C=C(CC)C(=O)c1ccc(OCC(=O)O)c(Cl)c1Cl` here?
A: The Potency was “inactive”.

Q: With `Cc1cc(-n2nc3ccc(Cl)cc3n2)c(O)c(C(C)(C)C)c1` as the compound, how does the Potency read?
A: Its Potency is “inactive”.

Q: With `O=C(O)c1cc(O)c2ccccc2c1O` as the compound, how does the Potency read?
A: The Potency was 43.6 µM (active).

Q: With `CCCCCCCC` as the compound, how does the Potency read?
A: The Potency was “inactive”.

Q: With `CCCCCCCC/C=C\CCCCCCCCN` as the compound, how does the Potency read?
A: Its Potency is 23.9 µM (active).

Q: Which Potency does the source give for `CC(C)(C)c1csc(-c2cc3cc(OCc4ccccc4CC(=O)O)ccc3o2)n1` here?
A: Its Potency is 38.9 µM (active).

Q: Which Potency does the source give for `Cc1c(N)cccc1C(F)(F)F` here?
A: Its Potency is “inactive”.

Q: With `Nc1ccc(Oc2ccc(Cl)cc2)cc1` as the compound, how does the Potency read?
A: The Potency was 21.4 µM (active).

Q: Which Potency does the source give for `O=C(O)c1cc(N=Nc2ccc([N+](=O)[O-])cc2)ccc1O` here?
A: The Potency was “inactive”.

Q: Which Potency does the source give for `CC(=O)CC(=O)Nc1ccc(S(=O)(=O)O)cc1` here?
A: The Potency was “inactive”.

Q: With `ClCCl` as the compound, how does the Potency read?
A: Its Potency is “inactive”.

Q: With `Cc1ccc(C(C)C)cc2c(C)ccc1-2` as the compound, how does the Potency read?
A: The Potency was “inactive”.

Q: For `O=c1c(O)c(-c2ccc(O)cc2O)oc2cc(O)cc(O)c12`, which Potency is on record?
A: The Potency was “inactive”.

Q: For `CC(C)(C)c1ccc(C(O)CCCN2CCC(C(O)(c3ccccc3)c3ccccc3)CC2)cc1` (stereo not given), which Potency is on record?
A: The Potency was 4.77 µM (active).

Q: Which Potency does the source give for `COc1ccc(-c2coc3cc(O)ccc3c2=O)cc1` here?
A: The Potency was “inactive”.

Q: With `CNc1ccc([N+](=O)[O-])cc1` as the compound, how does the Potency read?
A: Its Potency is “inactive”.

Q: Which Potency does the source give for `Nc1nc2c(ncn2COCCO)c(=O)[nH]1` here?
A: Its Potency is “inactive”.

Q: With `O=C(Nc1ccc2c(O)c(N=Nc3ccc(N=Nc4ccc(S(=O)(=O)O)cc4)cc3)c(S(=O)(=O)O)cc2c1)c1ccccc1` as the compound, how does the Potency read?
A: The Potency was “inactive”.

Q: Which Potency does the source give for `c1ccsc1` here?
A: Its Potency is “inactive”.

Q: With `CNC(=O)c1ccccc1Sc1ccc2c(/C=C/c3ccccn3)n[nH]c2c1` as the compound, how does the Potency read?
A: The Potency was 9.52 µM (active).

Q: Which Potency does the source give for `CC(C)(C)NSc1nc2ccccc2s1` here?
A: Its Potency is “inactive”.

Q: With `C#C[C@]1(OC(C)=O)CC[C@H]2[C@@H]3CCC4=C[C@@H](OC(C)=O)CC[C@@H]4[C@H]3CC[C@@]21C` as the compound, how does the Potency read?
A: Its Potency is 21.3 µM (active).

Q: For `CC1(C)CCC[C@]2(C)[C@H]3CCO[C@]3(C)CC[C@@H]12`, which Potency is on record?
A: Its Potency is “inactive”.

Q: For `FC(F)(F)c1cccc(Cl)c1`, which Potency is on record?
A: Its Potency is “inactive”.

Q: With `C=CC(C)(CCC=C(C)C)OC=O` (stereo not given) as the compound, how does the Potency read?
A: Its Potency is “inactive”.

Q: Which Potency does the source give for `CCCCCCCCCCCCCC[N+](C)(C)C` here?
A: Its Potency is 9.44 µM (active) and 12.3 µM (active) and 2.13 µM (active).

Q: With `O=C(O)c1cc(-c2ccc(F)cc2F)ccc1O` as the compound, how does the Potency read?
A: The Potency was “inactive”.

Q: With `O=C1C(c2[nH]c3ccc(S(=O)(=O)O)cc3c2O)=Nc2ccc(S(=O)(=O)O)cc21` as the compound, how does the Potency read?
A: The Potency was “inactive”.

Q: For `Cc1cc(C(C#N)c2ccc(Cl)cc2)c(Cl)cc1NC(=O)c1cc(I)cc(I)c1O` (stereo not given), which Potency is on record?
A: The Potency was “inactive”.

Q: Which Potency does the source give for `O=C(O)c1cc(=O)c2ccccc2o1` here?
A: Its Potency is “inactive”.

Q: Which activity change, negative = cytotoxic does the source give for `CC(C)(C)CC(C)(C)c1ccc(Nc2ccc(C(C)(C)CC(C)(C)C)cc2)cc1` here?
A: Its activity change, negative = cytotoxic is 9.22% [at 6.97 µM].

Q: Which Potency does the source give for `CCCCC/C=C\C/C=C\CCCCCCCC(=O)O` here?
A: Its Potency is “inactive”.

Q: For `CC(=O)[C@H]1CC[C@H]2[C@@H]3CCC4=CC(=O)CC[C@]4(C)[C@H]3CC[C@]12C`, which Potency is on record?
A: Its Potency is 13.7 µM (active) and 17.4 µM (active).

Q: With `C#Cc1ccc(-c2ccccc2F)cc1` as the compound, how does the Potency read?
A: Its Potency is “inactive”.

Q: For `O=C(/C=C/c1ccc(O)c(O)c1)O[C@@H](C(=O)O)[C@@H](OC(=O)/C=C/c1ccc(O)c(O)c1)C(=O)O`, which Potency is on record?
A: Its Potency is “inactive”.

Q: With `O=C(/C=C/c1ccccc1)OC/C=C/c1ccccc1` as the compound, how does the Potency read?
A: Its Potency is “inactive”.

Q: For `CN(C)c1ccc(C(=C2C=CC(=[N+](C)C)C=C2)c2ccc(N(C)C)cc2)cc1`, which Potency is on record?
A: Its Potency is 2.74 µM (active) and 6.92 µM (active) and 2.39 µM (active).

Q: For `CC[C@H](C)COC(=O)/C=C/c1ccc(N=Cc2ccc(OC)cc2)cc1`, which Potency is on record?
A: Its Potency is 21.8 µM (active).

Q: With `Cc1c(C)c2c(c(C)c1OC(=O)c1cccnc1)CC[C@@](C)(CCC[C@H](C)CCC[C@H](C)CCCC(C)C)O2` as the compound, how does the Potency read?
A: The Potency was “inactive”.

Q: For `O=C(O)[C@H](O)[C@@H](O)[C@H](O[C@@H]1O[C@H](CO)[C@H](O)[C@H](O)[C@H]1O)[C@H](O)CO`, which Potency is on record?
A: The Potency was “inactive”.
